The full list was thinned out, with hits kept by preference.
ROC1-CUL1 inh – human ROC1-CUL1 E3 ligase inhibition | P62877+Q13616 | inhibition, % at 10 µM | 0.6% of 140,000 active | in vitro K48 di-Ub FRET, acceptor:donor ratio, 45 min | AID 1347404; in the data active = inhibition above about 25%
Target sequence (P62877 whole entry, looked up): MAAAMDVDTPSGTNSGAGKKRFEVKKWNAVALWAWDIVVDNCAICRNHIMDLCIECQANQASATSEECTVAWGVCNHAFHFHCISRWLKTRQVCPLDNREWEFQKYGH
Target sequence (Q13616 whole entry, looked up): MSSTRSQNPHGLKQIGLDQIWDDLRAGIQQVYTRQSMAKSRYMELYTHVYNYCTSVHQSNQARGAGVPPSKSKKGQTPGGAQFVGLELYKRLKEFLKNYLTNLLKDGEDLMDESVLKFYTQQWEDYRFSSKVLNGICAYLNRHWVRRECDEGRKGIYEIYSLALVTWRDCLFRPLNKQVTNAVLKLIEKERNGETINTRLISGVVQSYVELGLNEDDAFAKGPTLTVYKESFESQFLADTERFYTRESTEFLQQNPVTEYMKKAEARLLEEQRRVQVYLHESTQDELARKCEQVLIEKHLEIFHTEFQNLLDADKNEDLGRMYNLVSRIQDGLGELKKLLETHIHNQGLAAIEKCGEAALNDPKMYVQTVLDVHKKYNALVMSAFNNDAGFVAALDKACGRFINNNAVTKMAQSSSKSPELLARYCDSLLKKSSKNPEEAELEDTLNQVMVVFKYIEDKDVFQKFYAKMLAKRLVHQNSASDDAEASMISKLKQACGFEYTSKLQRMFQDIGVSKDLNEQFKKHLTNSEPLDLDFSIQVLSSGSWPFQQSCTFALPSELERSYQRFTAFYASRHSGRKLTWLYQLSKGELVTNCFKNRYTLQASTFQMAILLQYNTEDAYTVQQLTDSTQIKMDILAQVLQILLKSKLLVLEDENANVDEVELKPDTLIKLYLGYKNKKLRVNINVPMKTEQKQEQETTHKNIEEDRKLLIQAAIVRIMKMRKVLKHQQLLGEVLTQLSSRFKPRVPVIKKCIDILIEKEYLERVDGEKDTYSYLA
Active calls of the source: *.

SMILES | ROC1-CUL1 inh
Cc1cccc(NC(=O)c2sc3nc(-c4cc5ccc(O)cc5oc4=O)[nH]c(=O)c3c2C)c1 | 63*
C=CCn1c(SCC(=O)NCCO)nc2sc3c(c2c1=O)CCCC3 | 4
Cc1nc(SCC(=O)Nc2ccc3c(c2)OCCO3)c2c3c(sc2n1)CCCC3 | 42*
CCOC(=O)c1sc(N)nc1C(C)C | 1
COc1ccccc1C(=O)CC1(O)C(=O)Nc2ccccc21 (configuration not stated) | 9
Cc1cccc(C(=O)OCc2c(COC(=O)c3cccc(C)c3)[n+](=O)c3ccccc3n2[O-])c1 | 1
CC1=NN(c2ccc(C)cc2C)C(=O)C1=Nc1ccc(N(C)C)cc1 | -4
Cc1cccc(OCC(=O)NC(C)C(=O)N/N=C/c2ccc(OCc3c(C)cc(C)cc3C)cc2)c1 (configuration not stated) | 12
Nc1nnc(SC2CCCC2)s1 | -3
CCN(CC)C1CC(=O)N(c2c(C)cc(C)cc2C)C1=O (configuration not stated) | -6
Cc1ccccc1N=C1CC=CC=CC1=O | -14
Cc1cccc(C2=NN3C(=N)/C(=C\c4ccc([N+](=O)[O-])o4)C(=O)N=C3S2)c1 | 106*
CC(=O)c1c(=O)n(O)cc2ccccc12 | 91*
O=C(O)CN1C(=O)/C(=C/c2ccc(F)c(Br)c2)SC1=S | 0
CCC(=O)N1c2ccccc2CC1C(=O)NCCc1ccc(Cl)cc1 (configuration not stated) | 1
Cc1ccc(OCCCCCN2CCNCC2)cc1 | 0
O=C(O)COc1ccc(/C=C2\SC(=S)N(c3cccc(Cl)c3)C2=O)cc1 | 4
COC(=O)c1ccc(-n2cc(-c3cc4ccccc4oc3=O)[nH]c2=S)cc1 | -2
COc1cc(/C=C/[C@@H]2C[C@H]3CN(Cc4ccc(C)o4)C(=O)[C@]34CCCN24)ccc1O | 5
COc1cccc(C(=S)NCS(=O)(=O)c2ccc(C)cc2)c1 | -5
Cc1ccc(NS(=O)(=O)c2ccccc2)c(O)c1 | 11
CCOc1cc(/C=C2\C(=O)NC(=O)N(c3ccc(C45CC6CC(CC(C6)C4)C5)cc3)C2=O)c(Br)cc1O | 91*
Cc1ccc(S(=O)(=O)c2nnn3c2nc(NC2CCCCCC2)c2sccc23)cc1C | 1
COc1cccc(Sc2ccccc2/C=N/NC(N)=O)c1 | 8
CCOc1cc(/C=C2\C(=O)NN(c3ccccc3)C2=O)cc(Cl)c1OCCOc1ccc(OC)cc1 | 9
SMILES | ROC1-CUL1 inh
COc1cc(Nc2ncc3c(n2)CCN(Cc2cccc(C)c2)C3)cc(OC)c1 | -5
O=C1NN(c2ccc(Cl)cc2)C(=O)/C1=C/c1ccc(O)cc1O | -4
Cc1cccnc1CCNC(=O)CC1C(=O)NCCN1CCC(C)C (configuration not stated) | 4
NCCCSc1nc2c(c(=O)n1Cc1ccccc1)C1(CCCCC1)Cc1ccccc1-2 | 92*
O=C(NCC(O)(c1ccccc1)c1ccccc1)C(O)(c1ccccc1)c1ccccc1 | -4
Cc1ccc2cc(C3=CCC(=O)O3)ccc2c1 | 20
COc1c(I)cc(I)cc1/C=C1\C(=O)NN(c2cccc(Cl)c2)C1=O | 48*
CN1C(=O)/C(=C/c2ccc(N3CCCC3)cc2)C(=O)NC1=S | 13
CC1=NN(c2ccc(S(N)(=O)=O)cc2)C(=O)/C1=C\c1ccc(N(C)C)c(Br)c1 | 68*
O=C(OC1=CC(=O)c2ccccc2C1=O)c1ccccc1 | -17
Cc1ccc(NC(=O)C2CCN(S(=O)(=O)c3cccs3)CC2)cc1C | -3
COc1ccc(N2C(=O)/C(=C\c3ccc(OC(=O)c4cccs4)c(OC)c3)SC2=S)cc1 | -9
Oc1ccc(NCc2ccc(OCc3ccccc3)cc2)cc1 | 1
Cc1ccc(N2NC(=O)/C(=C/c3ccc(N(C)CCC(C)C)cc3)C2=O)cc1C | 17
CCOc1cc(C2C3=C(CC(c4ccc(OC)c(OC)c4)CC3=O)N=C(C)C2C(=O)OCc2ccccc2)cc(Br)c1O (configuration not stated) | 0
COC(=O)c1ccccc1-c1ccc(/C=C2\C(=O)N(CCO)C(=O)C(C#N)=C2C)o1 | -1
Cc1cc(Cl)ccc1NC(=O)CN1CCC(C)CC1 | 1
O=C(COC(=O)c1ccc(Br)o1)c1ccccc1 | 3
O=c1c(-c2ccccc2)c1-c1ccccc1 | 0
O=C(O)CSc1cc(NS(=O)(=O)c2ccc(Br)cc2)c2ccccc2c1O | 102*
C/C=C/Cn1c(=O)c2c(nc3n(CC(C)C)c(C)cn23)n(C)c1=O | -11
O=C1NN(c2ccccc2)C(=O)/C1=C\c1cc(O)ccc1Br | 3
Cc1ccc(NC(=O)COc2cc(Cl)ccc2Cl)c([N+](=O)[O-])c1 | -1
COc1ccc(-c2nc3c(c(SCCO)n2)COC(C)(C)C3)cc1 | 12
N#CC1C(=N)Oc2n[nH]c(-c3ccc(-c4ccccc4)cc3)c2C1c1ccccn1 (configuration not stated) | 31*
SMILES | ROC1-CUL1 inh
Nn1c(C(F)(F)F)n[nH]c1=S | 11
CCCCCc1ccc(-c2ccc(-c3ccc(O)cc3)cn2)cc1 | -2
C#CCOc1ccc(/C=C2\C(=O)N(c3cccc(F)c3)N=C2C)cc1OC | 31*
CCc1ccc(NC(=O)Cn2ccn(Cc3ccccc3OC)c(=O)c2=O)cc1 | 9
CCOC(=O)c1c(Cl)cc(C)nc1Cl | 6
Cc1ccc(C)c(CNS(=O)(=O)c2ccc3c(c2)C(C)(C)C(=O)N3C)c1 | -1
COc1ccc2nc(-c3ccc(F)cc3)c(-c3ccc(F)cc3)nc2c1 | -3
NS(=O)(=O)c1ccc(NCc2ccccc2OCc2ccccc2F)cc1 | -2
O=S(=O)(Nc1cc(Sc2nnnn2-c2ccccc2)c(O)c2ccccc12)c1ccccc1 | 5
COc1ccc(C(=O)c2c(N)c(C(=O)Nc3ccccc3Cl)c3ccccn23)cc1 | -20
Cc1ccc(N=C2S/C(=C\c3ccc(OCC(=O)O)cc3)C(=O)N2c2ccc(C)c(C)c2)cc1C | 89*
CC(=O)NC1=NC(=O)/C(=C/c2sccc2C)S1 | 2
O=C1CC=Cc2ccc(O)c(O)c2C1=O | 53*
Cc1ccc([C@@H]2Nc3c(ccc(C(=O)O)c3C)[C@@H]3C=CC[C@@H]32)cc1 | 97*
O=C(CCC1CCCN(C(=O)c2ccnc(Cl)c2)C1)N1CCN(c2ccccn2)CC1 (configuration not stated) | 5
COc1ccc2c(c1)sc1ncc(C(=O)NCc3ccccc3F)c(=O)n12 | -11
O=C(Nc1nc2ccc(Br)cc2s1)c1ccc(F)c(F)c1 | 0
Cn1c(=O)c2c(nc(NCCN)n2Cc2ccc(Cl)cc2)n(C)c1=O | 27*
C=CCOc1ccc(C2C(C(=O)OCC)=C(C)N=c3s/c(=C\c4cc(I)c(O)c(OC)c4)c(=O)n32)cc1 (configuration not stated) | 37*
COc1cccc(NC(=O)Cn2c(=O)n(Cc3ccccc3)c(=O)c3ccccc32)c1 | 0
CCN(CCCNC(=O)c1cc2cc3cc(OC)ccc3nc2s1)c1cccc(C)c1 | 4
CC(=O)c1cccc(NS(=O)(=O)c2c(C(=O)N3CCCCCC3)c(C)n(C)c2C)c1 | 6
CCOc1cc(-c2ccc(O)c(O)c2)cc(=Nc2ccc(Br)cc2)c2c(C)oc(C)c12 | 50*
Cc1c(Cl)cccc1N1CC(c2nc3ccccc3n2Cc2ccccc2F)CC1=O (configuration not stated) | -1
CCCCCc1ccc(-c2ccc(C34CCC(CC)(CC3)CC4)cc2)nc1 | -3

Screening data (PubChem)
